G9a inh = inhibitors of human histone lysine methyltransferase G9a | Q96KQ7 | G9a H3K9 monomethylation, AlphaScreen, 2 h | Potency, µM (doses to about 102 µM), actives largely listed as inhibitors | 350,000 tested, 8.8% active; also: nearly all actives have a fitted effect of over 75% in size
Target sequence (Q96KQ7 913-1193 limits assumed): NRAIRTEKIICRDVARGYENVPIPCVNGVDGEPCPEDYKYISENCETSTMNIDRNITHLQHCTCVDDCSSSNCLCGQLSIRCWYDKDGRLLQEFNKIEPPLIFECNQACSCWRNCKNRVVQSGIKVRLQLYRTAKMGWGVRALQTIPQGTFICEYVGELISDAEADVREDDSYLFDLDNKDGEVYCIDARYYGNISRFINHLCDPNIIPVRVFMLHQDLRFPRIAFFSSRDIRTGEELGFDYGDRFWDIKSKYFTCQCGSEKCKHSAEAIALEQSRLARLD
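AlphaScreen read-out: biotin-H3K9 peptide (500 nM) methylation by 20 nM enzyme with 20 uM SAM, 2 h at room temperature after 15 min compound preincubation; anti-monomethyl H3K9 antibody plus donor/acceptor beads, 10 min dark.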
Six1-Eya2 blk = Six1/Eya2 interaction inhibition; Q15475+O00167; AlphaScreen GST-Six1/His-Eya2 binding, biochemical; active compounds read low; activity change, % (test concentration not listed); 360,000 tested, 0.56% active; in the data active = activity change below about -65%; inconclusive = mostly about -30% to -63%
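GST-Six1 + His-Eya2 (5X stock: 250/500 nM); Tris pH 8.0, 300 mM NaCl, 0.05% BSA, 0.02% Tween 20; GSH donor/Ni acceptor beads; 1 h 37 °C dark; AlphaScreen readout.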
JMJD2A Tudor inh = blocks the human JMJD2A Tudor domain; O75164; AlphaScreen JMJD2A-Tudor / H3K4me3 peptide binding; Potency, µM (doses to about 114 µM), most hits filed as inhibitors; 390,000 tested, 4.4% active; AID 504339; also: nearly all actives have a fitted effect of over 50% in size
HP1b binding inh = blocks HP1-beta chromodomain binding to methylated histone tails | P83916 | AlphaScreen HP1-beta / biotin-H3K9me3 peptide binding | Potency, µM (top dose mostly 114 µM), most hits filed as inhibitors | 390,000 tested, 0.56% active | AID 540317; also: nearly all actives have a fitted effect of over 70% in size
Target sequence (P83916 whole entry, looked up): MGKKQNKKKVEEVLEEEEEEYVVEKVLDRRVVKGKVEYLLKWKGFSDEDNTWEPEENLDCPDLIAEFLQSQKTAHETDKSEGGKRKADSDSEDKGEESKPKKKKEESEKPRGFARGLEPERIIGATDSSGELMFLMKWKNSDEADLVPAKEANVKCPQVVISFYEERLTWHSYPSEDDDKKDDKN
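HP1-beta protein (50 nM final) preincubated 30 min at room temperature with biotinylated H3(1-18)K9me3 peptide (50 nM) in PBS pH 7.4, 0.01% Tween-20, then compound added for 30 min. AlphaScreen streptavidin donor/nickel chelate acceptor beads (10 ug/mL final), 30 min dark, luminescence read.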
CtBP-E1A blk = CtBP/E1A binding inhibition. 340,000 tested, 0.49% active. activity change, % (no concentration beside the values). AlphaScreen GST-E1A/His-CtBP binding, 1536-well; active compounds read low; in the data active = activity change below about -65%; inconclusive = mostly about -30% to -63%
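GST-E1A and His-tagged CtBP (125 nM each as 5X stock) were preincubated with pin-transferred compound for 2 h at 37 °C in the dark, then glutathione donor and nickel acceptor beads were added for 1 h before AlphaScreen reading.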
BAZ2B block = blocks human BAZ2B; Q9UIF8; AlphaScreen BAZ2B-H3K14Ac peptide displacement; Potency, µM (top dose mostly 114 µM), actives largely listed as inhibitors; 360,000 tested, 4.4% active; AID 504333; also: nearly all actives have a fitted effect of over 60% in size
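In this displacement format the biotinylated H3(5-23) peptide acetylated at Lys14 serves as ligand at 50 nM, with BAZ2B at 50 nM in PBS pH 7.4 containing 0.01% Tween-20. Donor and acceptor beads are 10 ug/mL final.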
Numbers stand for hits; - = inactive; ? = inconclusive; . = no result given; [ ] = remark or other dose. This is a sample that favours compounds with a hit; in the whole collection about 10% have one here. Unless noted, calls follow the shape of the dose curve; as a rule, active = well fitted inhibition curve with a large enough effect; inconclusive = small, poorly fitted or top-dose-only effect; inactive = no such curve, though single readings can be large or run the other way.

SMILES	G9a inh	Six1-Eya2 blk	JMJD2A Tudor inh	HP1b binding inh	CtBP-E1A blk	BAZ2B block
CCc1ccc2[nH]c(=O)c(CN(Cc3ccccc3)Cc3nnnn3C(C)(C)C)cc2c1	.	.	-	-	.	.
Cc1ccc(C(=O)c2nc3c(n2O)CCCC3)cc1	?	-	35µM	-	-	-
Cn1c(=O)c2c([nH]c(=S)n2Cc2ccc(Cl)cc2)n(C)c1=O	1.3µM	-	5.6µM	?	-	22µM
Cc1ccc(OCCSc2ncnc3nc[nH]c23)cc1	40µM	-	-	-	-	-
c1ccc(COc2ccc(OCCCN3CCCC3)cc2)cc1	6.3µM	-	20µM	-	-	50µM
CN(C)C(CNc1ccc(S(C)(=O)=O)cc1[N+](=O)[O-])c1ccccc1 (stereo not given)	-	-	-	-	-	?
Cc1ccccc1-n1nc(C)c2c(C(=O)NN)cc(-c3ccncc3)nc21	-	-	-	-	-	-
c1ccc(C2=NNC(c3ccccn3)=NN2)nc1	32µM	-71	7.1µM	-	-80	2.8µM
Cc1ccc(Cn2c(C(C)Nc3nc(-c4ccc(Cl)cc4)cs3)nc3cc(C(=O)NCCCO)ccc32)cc1 (stereo not given)	.	-	79µM	-	-	.
CCC(=O)NC(=S)NNC(=O)c1ccc(O)cc1	.	-	20µM	-	-	-
Cc1cc(NC(=O)COC(=O)C2CC(=O)N(c3ccccc3)C2)no1 (stereo not given)	-	-	-	-	-	-
CCOc1cc([C@@H]2C[C@H]3CN(c4ccccc4)C(=O)[C@]34CCCN24)ccc1OC	50.1µM	-	-	-	-	-
COc1cc(/C=N/N2CCN(C3c4ccccc4-c4ccccc43)CC2)cc(OC)c1OC	50µM	-	?	?	-	-
CCOC(=O)c1ccccc1NC(=O)CN1C(=O)CC(c2ccco2)Sc2ccccc21 (stereo not given)	-	.	?	-	.	-
O=C(Cc1csc(-c2ccccc2)n1)NCc1ccc(F)cc1	45µM	-	-	-	-	-
O=C(Oc1ccc(N2C(=O)C3C4CCC(C4)C3C2=O)cc1)c1ccco1 (stereo not given)	-	-	-	-	-	-
CC1CN(c2oc(-c3ccco3)nc2C#N)CC(C)O1 (stereo not given)	-	-	-	-	-	-
CCOC(=O)c1c(-c2ccccc2)csc1NC(=O)C(C)NCc1ccco1 (stereo not given)	25.1µM	-	?	28.2µM	-	50.1µM
S=C(NC1CCCC1)N1CCN(c2ccccn2)CC1	-	-	-	-	-	-
S=c1[nH]c(=S)c2[nH]cnc2[nH]1	.	.	-	-	.	.
CC(=O)Nc1ccc(SCc2ncc(-c3ccccc3)o2)cc1	50µM	-	-	-	-	-
CCNC(=O)c1ccc(C)c(-n2c(C)nc3cccnc32)c1	-	.	-	-	.	-
Cc1ccsc1C(=O)N1CCC1(C)C(=O)Nc1cccc(C#N)c1 (stereo not given)	.	-	.	.	-	.
CC[n+]1c(C)cc2c(sc3ccccc32)c1C	22µM	-	?	-	-	-
O=S(=O)(Nc1cc(C(F)(F)F)ccc1N1CCOCC1)c1ccc2ccccc2c1	50.1µM	-	-	-	-	-
SMILES	G9a inh	Six1-Eya2 blk	JMJD2A Tudor inh	HP1b binding inh	CtBP-E1A blk	BAZ2B block
O=C(Nc1nc(-c2ccco2)c(-c2ccco2)s1)C1CCC1	?	-	40µM	50µM	-	32µM
COc1ccc(N(C(=O)c2cccnc2)S(=O)(=O)c2cccc([N+](=O)[O-])c2)cc1	-[12.7 µM]	-	?	-	-	-
Cc1cc(C)n2nc(C(=O)NNC(=O)c3ccccc3)nc2n1	14µM	-	?	-	-	?
CSc1nsc(/C=C/Nc2ccc(C)cc2)c1C#N	2.2µM	-	-	-	-	?
CC1(C)O[C@H]2OC([C@H](O)CON3C(=O)c4ccccc4C3=O)[C@H](O)[C@H]2O1 (stereo not given in full)	44.7µM	-	-	-	.	-
C/C(=N\NC(=O)CN(c1ccccc1Br)S(C)(=O)=O)c1cccs1	.	-	22µM	-	-	-
CC(Oc1ccccc1)C(=O)NNC(=O)c1ccccn1 (stereo not given)	-	-67	-	-	-	-
OC[C@@H]1CN(CCc2ccccc2)C[C@H](n2cnc3c(N4CCOCC4)ncnc32)O1	.	-	.	.	-	.
Cc1ccc(NS(=O)(=O)c2ccc3ccccc3c2)cc1C	.	.	-	.	.	.
CCOc1cc(Br)cc(/C=C2\SC(=Nc3ccccc3)NC2=O)c1O	.	-	-	-	.	-
S=c1nc(-c2sccc2OCc2ccc(Cl)cc2Cl)[nH][nH]1	44.7µM	-	-[11.4 µM]	-	.	?
O=C(O)c1ccc(NC(=S)NC(=O)c2cccc(COc3ccccc3)c2)cc1	28µM	-	-	-	-	-
CCc1ccc(NC(=O)Cn2c(SCc3ccc(C)cc3)nc3ccncc32)cc1	.	.	-	-	.	.
Nc1ccc(-c2cnc(N)c(C(=O)c3cccnc3)n2)cn1	.	?	?	-	.	.
CC(=O)NCCC(=O)Nc1cc(S(=O)(=O)Nc2ccc(Cl)cc2)ccc1N1CCCC1	22µM	-	?	-	-	-
COc1ccc(C(=O)NC2=Nc3ccccc3N=C(C)C2c2ccccc2)cc1 (stereo not given)	?	-	-	-	-	-
ONC(=Nc1ccc(Cl)cc1)c1ccccc1	-	-	-	-	-	-
CC(=O)C1=C(c2ccccc2)NC(=O)NC1c1ccc(O)c(O)c1 (stereo not given)	.	-	13µM	-	-	?
COC(=O)c1cc(S(=O)(=O)N2CCN(C(=O)c3ccco3)CC2)cn1C	-	-	-	-	.	-
C=CCn1c(SCC(=O)NC2CC2)nnc1-c1ccccn1	-	-	-	-	-	?
COc1cccc(C(c2nnnn2Cc2ccccc2)N2CCN(C3CCCC3)CC2)c1OC (stereo not given)	-	-	-	-	-	?
O=C(CI)Nc1cccc2cccnc12	.	.	20µM	-	.	.
N#Cc1nc(-c2ccc([N+](=O)[O-])cc2)oc1N1CCCCC1	-[2.33 µM]	-	-	-	-	-
COCCNC(=O)c1c(-c2ccccc2)c(-c2ccccc2)nn(C)c1=O	?	.	-	-	.	-
O=S(=O)(c1ccc(OCC2CO2)cc1)c1ccc(OCC2CO2)cc1 (stereo not given)	.	-	-	-	.	-
SMILES	G9a inh	Six1-Eya2 blk	JMJD2A Tudor inh	HP1b binding inh	CtBP-E1A blk	BAZ2B block
O=C(Cc1ccc(S(=O)(=O)N2CCCC2)s1)N1CCN(c2ccccc2)CC1	?	-	-	-	-	.
CCc1nc(NCc2cccnc2)c2oc3ccccc3c2n1	50µM	-	-	-	-	-
CCN1CCN(c2nc3c(C)cccn3c(=O)c2/C=C(\C#N)C(=O)NCCOC)CC1	-	-	-	-	-	-
CN(C)CCNc1cc(-c2ccncc2)nc2ccccc12	22.4µM	-	-	-	-	?
COc1cc(C2C3C(=O)N(Cc4ccccc4)C(=O)C3ON2c2ccccc2)cc(OC)c1O (stereo not given)	50µM	-	-	-	-	?
Cc1cc(C)c(NC(=O)/C(=C/c2ccco2)c2ccccc2)c(C)c1	45µM	-	-	-	-	-
Cc1nn(Cc2ccc(C(=O)Nc3ccccc3F)cc2)c(C)c1Cl	45µM	-	-	-	-	-
COc1ccc(-c2nc3sc(CCNC(=O)c4cccc(C(F)(F)F)c4)c(C)n3n2)cc1	-	.	-	-	.	-
Cc1cc(N/N=C/c2ccc(O)cc2)c2cccc(C)c2n1	.	?	?	?	.	40µM

Compound activity as filed in PubChem BioAssay.
